Data on 98 compounds can be found in PubChem BioAssay AID709 (SRMLSC, 2007).

Molecules are shown by their SMILES. Hit rate of the full screen: of about 65,000 compounds, about 3,600 (5.5%) were called active.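 The calls were made as follows: active = at 10 µM, mean starting fluorescence two-fold or more over control wells; inactive = the rest.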 Shown is part of a subset that was picked to be rich in actives.

A short description of the test: intrinsic fluorescence of library compounds, ex339/em460 – biochemical, MLSMR library, data from DPM-DC assay, artefact control, profiling panel (AID 709).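 Also: signal is the first read of a kinetic run.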 As to conditions: compound autofluorescence, ex339/em460 nm, NADH buffer; at 10 µM; active compounds read high; 1 = no-compound wells, NADH background.
Turning to `Cc1cccc(N2CCN(Cc3c(C)n(C)n(-c4ccccc4)c3=O)CC2)c1C`, the fluorescence fold increase is 1.01 (inactive).
In the case of `COc1ccc(OCC(=O)N2CCOCC2)cc1`, the fluorescence fold increase is 1.05 (inactive).
As to `O=C(OC1CCOC1=O)c1ccc(-c2nc3ccccc3s2)s1` (stereo not drawn), the fluorescence fold increase was 5 (active).
To `CCOC(=O)C1CCN(C(=O)Cn2cc(C#N)c3ccccc32)CC1` belongs 1.19 (inactive).
On to `CCc1nc(N2CCN(c3nc(C)cc(C)n3)CC2)c2oc3ccccc3c2n1`, for which the fluorescence fold increase was 2.49 (active).
To `C=CCN(CC=C)C(=O)CN1C(=O)c2ccccc2C1=O` belongs 1.04 (inactive); to `CCOC(=O)N1CCN(C(=O)CN(C2CCCCC2)S(C)(=O)=O)CC1`, 1.07 (inactive).
Next, `Cc1c(C(=O)OCc2cc(=O)n3cc(Br)ccc3n2)oc2ccccc12`: 1.07 (inactive).
Next, `CC(C)Cn1c(CCC(=O)O)ccc1-c1cccs1`: 3.14 (active); `COc1cc(NS(=O)(=O)c2ccc(NC(C)=O)cc2)cc(OC)c1`: 1.13 (inactive); `CCOc1cccc(=O)c2c(C)n(CC3CCCO3)c(C)c12` (stereo not drawn): 1.05 (inactive).
On to `CCN(CC(=O)NCc1cccs1)c1nnnn1-c1ccccc1`, for which the fluorescence fold increase is 1.04 (inactive).
Next, `Cn1c(=O)oc2cc(S(=O)(=O)N3CCC(C(=O)Nc4ccc(OC(F)(F)F)cc4)CC3)ccc21`: 0.99 (inactive); `O=C(NCc1ccco1)C1CCCN(S(=O)(=O)c2cnc[nH]2)C1` (stereo not drawn): 1.08 (inactive).
On to `COc1ccc(C2CC(c3ccc(C)cc3)Nc3ncnn32)cc1` (stereo not drawn), for which the fluorescence fold increase was 1.03 (inactive).
To `Fc1ccc2[nH]c3c(N4CCN(Cc5ccc6c(c5)OCO6)CC4)ncnc3c2c1` belongs 1.38 (inactive); to `CCOC(=O)Cc1c(C)nc2c(C#N)c(C)nn2c1C`, 3.62 (active); to `COc1cc(-c2nc(-c3ccncc3)no2)cc(OC)c1OC`, 1.03 (inactive).
Next, `Cc1cccc(N2CC(C)Cn3c2nc2c3c(=O)n(CC(=O)OCc3ccccc3)c(=O)n2C)c1` (stereo not drawn): 1.1 (inactive).
To `O=C1c2ccccc2C(O)N1Cc1ccccc1Cl` (stereo not drawn) belongs 1.04 (inactive).
Turning to `O=C(Nc1ccc(Oc2ccccc2)cc1)c1ccco1`, the fluorescence fold increase was 1.11 (inactive).
To `CCOC(=O)CSc1nnc(NC(=O)c2cccc(S(=O)(=O)N3CCCC3)c2)s1` belongs 1.07 (inactive); to `CCn1c(COc2ccccc2)nnc1SCC(=O)Nc1ccc2c(c1)OCCO2`, 1.12 (inactive); to `COCCCNC(=O)CSc1nc2ccc(N3CCOCC3)cc2c(=O)n1CCc1ccccc1`, 2.61 (active).
Next, `COCc1nnc(NC(=O)CS(=O)(=O)Cc2ccccc2)s1`: 1.1 (inactive).
As to `O=C(O)Cc1ccc(NC(=O)C2CCCCC2C(=O)O)cc1` (stereo not drawn), the fluorescence fold increase was 1.09 (inactive).
To `COC(=O)c1ccc(Oc2nc(Nc3ccc(F)cc3)nc(N3CCCC3)n2)cc1` belongs 1.09 (inactive); to `CS(=O)(=O)N(CC(=O)NCc1ccco1)c1ccc2c(c1)OCO2`, 1.14 (inactive).
To `COc1ccc(C(=O)c2oc3ccc(Br)cc3c2NC(C)=O)cc1` belongs 1.11 (inactive).
Next, `CCCCC(=O)Nc1ccc2c(c1)C(=O)NC2=O`: 2.11 (active); `COc1ccccc1NC(=O)CN1CCN(S(=O)(=O)c2ccc(Br)cc2)CC1`: 1 (inactive); `CCOC(=O)c1cnc2sccn2c1=O`: 3.33 (active).
Consider `COc1ccc(-c2noc(COc3ccc(Cl)c(C)c3)n2)cc1`, for which the fluorescence fold increase is 1.02 (inactive).
To `CC(C)NS(=O)(=O)c1ccc(NC(=O)c2cccnc2)cc1` belongs 1.03 (inactive); to `Cc1onc(-c2ccccc2)c1C(=O)N1CCOCC1`, 1.04 (inactive); to `Cc1nc2c(-c3ccccc3)c(C)[nH]n2c(=O)c1Cl`, 2.16 (active).
To `Cc1cc(C)c(C#N)c(SCc2ccc3c(c2)OCO3)n1` belongs 1.09 (inactive); to `Cc1cc(NC(=O)c2cnn3cccnc23)n(-c2ccccc2)n1`, 1.13 (inactive); to `COc1ccc(OC)c(NC(=O)CSc2nc(N)c(-c3ccccc3)c(=O)[nH]2)c1`, 1.08 (inactive).
Next, `Cc1ccc(C(=O)COc2cccc(NC(=O)c3ccco3)c2)cc1`: 1.18 (inactive).
In the case of `CCOc1ccc(Nc2oc(Cc3ccccc3)nc2C#N)cc1`, the fluorescence fold increase was 1.13 (inactive).
Consider `CCOC(=O)c1csc(NC(=O)c2ccc(S(=O)(=O)N3CCCC3)cc2)n1`, for which the fluorescence fold increase was 2.49 (active).
Next, `O=C(CS(=O)(=O)Cc1ccccc1)Nc1cccnc1`: 1.1 (inactive); `CCOC(=O)CSc1nc2c(c(=O)n(Cc3ccccc3Cl)c(=O)n2C)n1C`: 1.06 (inactive).
To `CCOC(=O)c1cc2n(c1C)-c1ccccc1C2=O` belongs 1.02 (inactive).
Next, `Cn1c(CCN2CCCCCC2)nc2cc(NC(=O)Nc3ccccc3)ccc21`: 1.24 (inactive).
Consider `CC1CCN(c2oc(-c3ccccc3F)nc2C#N)CC1`, for which the fluorescence fold increase is 2.45 (active).
Next, `Cc1ccc(C(C)C)c(OCc2nnc(SCC(=O)Nc3nccs3)n2C)c1`: 1.13 (inactive); `c1ccc(Nc2n[nH]nc2-c2ccccc2)cc1`: 1.07 (inactive).
To `NC(=O)CSC1=Nc2ccccc2C2=NC(CCC(=O)NCc3ccc(F)cc3)C(=O)N12` (stereo not drawn) belongs 3.51 (active); to `COc1ccc2[nH]c(=O)c(-c3noc(-c4ccc(F)cc4)n3)cc2c1`, 1.38 (inactive).
To `CC1(C)C(=O)Nc2ccccc2N1C(=O)COC(=O)Cn1cnc2ccccc2c1=O` belongs 1.03 (inactive); to `Cc1ccc(OCC(=O)Nc2ccc(-c3nc4ncccc4o3)cc2)cc1`, 3.7 (active); to `CCOc1nc(OCC)nc(-n2cc(-c3ccccc3)nn2)n1`, 1.06 (inactive).
Turning to `Cc1ccc(Cn2ccc(NC(=O)c3cc(C(C)C)on3)n2)cc1`, the fluorescence fold increase is 1.08 (inactive).
Next, `CCCCOc1ccc(Cl)cc1CSc1nncn1N`: 1.07 (inactive); `C=CCSC1=C(C#N)C(c2cc(Br)c(O)c(OC)c2)CC(=O)N1` (stereo not drawn): 1.07 (inactive); `CSc1nc(O)c(Cc2ccccc2)c(=O)[nH]1`: 1.07 (inactive).
`Cc1ccc(S(=O)(=O)N2CCC(C(=O)N[C@@H](C)C(=O)NCCc3ccccc3)CC2)cc1`: the fluorescence fold increase was 1.11 (inactive).
As to `COc1ccc(-c2cc(C(F)(F)F)n3nc(C(=O)N4CCOCC4)c(Cl)c3n2)cc1`, the fluorescence fold increase is 1.17 (inactive).
As for `O=C(Nc1ccccc1)Nc1ccccc1C(=O)NCc1ccco1`, the fluorescence fold increase is 1.65 (inactive).
To `COc1ccc(NS(=O)(=O)c2ccc(NC(=O)C(C)(C(F)(F)F)C(F)(F)F)cc2)nn1` belongs 1.11 (inactive); to `CNC(=O)c1cc2c(ccc3ccccc32)oc1=N`, 2.32 (active); to `Cc1cc(NC(=O)c2cc(-c3cccs3)on2)nn1Cc1ccc(Cl)cc1`, 2.04 (active).
Next, `COC(=O)c1sc(NC(=O)c2csc3c2CCCC3)nc1C`: 1.25 (inactive).
Consider `COc1ccc(C2CC(c3ccc(C)cc3)Nc3nc(N)nn32)cc1` (stereo not drawn), for which the fluorescence fold increase is 1.09 (inactive).
To `COc1ccc(C(C(O)C(=O)c2c[nH]c3ccccc23)N2CCN(c3ccccc3)CC2)cc1` (stereo not drawn) belongs 1.15 (inactive); to `CCCOc1ccc2c3c(c(=O)oc2c1OCCC)CCC3`, 2.13 (active); to `CCc1ccc(Nc2ncc3c(n2)CC(c2ccco2)CC3=O)cc1` (stereo not drawn), 2.39 (active).
To `Cc1ccc(S(=O)(=O)NCCN2CCOCC2)cc1C` belongs 1.15 (inactive).
To `CC(=O)Nc1cccc(-c2cnc3ccccc3n2)c1` belongs 1.09 (inactive); to `N#Cc1c(N)sc2c1CCN(C(=O)OCc1ccccc1)C2`, 1.12 (inactive).
Regarding `CCOC(=O)c1sc(NC(=O)C(CC)Sc2nccn2C)nc1C` (stereo not drawn), the fluorescence fold increase is 1.08 (inactive).
To `COCCCn1c(CCC(=O)O)ccc1-c1ccc(F)cc1` belongs 3.84 (active); to `Cc1nc(NCCN)c(C#N)c2c1COC(C)(C)C2`, 1.92 (inactive); to `CN(C(=O)c1ccno1)c1nnc(-c2cccnc2)s1`, 1.68 (inactive).
Regarding `C=CCSc1nc2ccccc2[nH]1`, the fluorescence fold increase is 1.11 (inactive).
Consider `COC(=O)c1cn(C)c2ccc(S(=O)(=O)N3CC(C)CC(C)C3)cc2c1=O` (stereo not drawn), for which the fluorescence fold increase was 0.95 (inactive).
Next, `CC(C)C(=O)N1c2ccccc2NC2=C(C(=O)CCC2)C1c1ccc(N(C)C)cc1` (stereo not drawn): 1.05 (inactive); `COc1cc2[nH]c(=O)n(CCC(=O)NC3CCN(Cc4ccccc4)CC3)c(=O)c2cc1OC`: 1.46 (inactive); `CCOc1ccc2cc(C#N)c(SCC(=O)OC)nc2c1`: 1.95 (inactive).
Next, `COc1ccc(-c2nnc(SC(C)C#N)o2)cc1` (stereo not drawn): 1.08 (inactive); `CC1CCc2c(sc(NC(=O)c3ccc(Cn4cc(Br)cn4)o3)c2C(N)=O)C1` (stereo not drawn): 3.78 (active); `COc1cc(C(=O)Nc2nccs2)cc(OC)c1OC`: 1.09 (inactive).
Turning to `Cn1c(=O)c2cn(-c3cccc4ccccc34)cc2n(C)c1=O`, the fluorescence fold increase was 1.28 (inactive).
As for `CCOC(=O)CN1C(=O)C(O)(CC(=O)c2ccccn2)c2ccccc21` (stereo not drawn), the fluorescence fold increase is 1.04 (inactive).
Next, `Cc1nc(SCC(=O)Nc2cc(C)on2)c2c(C)c(C)sc2n1`: 1.11 (inactive); `COc1ccccc1Oc1ccc(S(=O)(=O)Nc2cccnc2)cc1`: 1.1 (inactive).
Next, `CC1(C)CC(=O)C(C2=NC(C)(C)Cc3ccccc32)=C(O)C1`: 1.05 (inactive); `O=[n+]1c2c(n([O-])c3cc(Br)ccc31)CCC2`: 1.07 (inactive).
To `Cc1noc(COc2ccccc2OCC(O)CNC(C)(C)C)n1` (stereo not drawn) belongs 1.04 (inactive); to `Cc1cc(C(F)(F)F)nn1-c1nc(-c2ccco2)cc(C(F)(F)F)n1`, 2.81 (active).
As to `Cc1ccc(C(=O)NCCNS(=O)(=O)c2ccccc2)cc1`, the fluorescence fold increase was 1.02 (inactive).
Next, `CCOc1ccc(-c2nnc3ccc(SC)nn23)cc1`: 1.17 (inactive); `C=CCc1cccc2cc(C(=O)N3CCN(C(=O)OCC)CC3)c(=O)oc12`: 1.17 (inactive); `COc1ccc(-c2ccc(-c3noc(-c4ccncc4)n3)c(OC)n2)cc1`: 3 (active).
Next, `CCOc1ccccc1NC(=O)CCN1CCN(S(=O)(=O)c2ccc(OC)cc2)CC1`: 1 (inactive).
To `O=C(Nc1ccc(-c2nnc(-c3ccccc3)o2)cc1)c1ccc(Br)o1` belongs 1.45 (inactive).
